Source: PubChem BioAssay (Tox21)
Inconclusive results are not listed. Active and inactive are the calls of the source. Unless noted, calls come from the whole dose curve.

Experiments:
[1] = molecular target: Estrogen receptor (Homo sapiens) (UniProt P03372); experiment: qHTS assay to identify small molecule antagonists of the estrogen receptor alpha (ER-alpha) signaling pathway (AID 743069; active = well fitted curve in the direction sought with a large enough effect in the signal ratio in the repeat runs, not every such curve was filed as active; the % refers to the signal ratio)
Sequence of Estrogen receptor (Homo sapiens) (P03372 whole entry, looked up): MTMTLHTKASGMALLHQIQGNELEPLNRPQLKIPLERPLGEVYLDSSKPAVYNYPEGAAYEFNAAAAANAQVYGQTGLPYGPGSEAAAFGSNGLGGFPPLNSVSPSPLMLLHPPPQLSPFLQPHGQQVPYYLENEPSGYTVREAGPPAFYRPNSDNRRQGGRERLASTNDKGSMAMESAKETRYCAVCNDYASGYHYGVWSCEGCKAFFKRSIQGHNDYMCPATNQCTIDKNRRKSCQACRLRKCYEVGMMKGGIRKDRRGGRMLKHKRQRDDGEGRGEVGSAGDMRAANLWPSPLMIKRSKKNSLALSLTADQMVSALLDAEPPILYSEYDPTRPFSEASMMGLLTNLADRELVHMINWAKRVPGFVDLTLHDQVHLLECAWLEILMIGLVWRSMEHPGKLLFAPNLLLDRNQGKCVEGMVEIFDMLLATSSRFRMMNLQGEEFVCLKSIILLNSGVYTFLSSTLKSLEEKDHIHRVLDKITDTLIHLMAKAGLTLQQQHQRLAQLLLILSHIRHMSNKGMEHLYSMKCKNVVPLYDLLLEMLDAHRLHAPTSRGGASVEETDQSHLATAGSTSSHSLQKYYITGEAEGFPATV
Outline: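 In this cell-based reporter format, GripTite HEK293 cells harbouring ER-alpha-UAS-bla were grown overnight with 2% charcoal-stripped FBS, dosed with DMSO-dissolved compounds, then challenged with 17beta-estradiol. After 18 hr at 37C, beta-lactamase activity was detected by FRET fluorescence.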

[2] = qHTS assay to identify small molecule antagonists of the estrogen receptor alpha (ER-alpha) signaling pathway - cell viability counter screen (AID 743074); note: nearly all actives have a fitted effect of over 45% in size
[3] = molecular target: Estrogen receptor (Homo sapiens) (UniProt P03372); experiment: qHTS assay to identify small molecule agonists of the estrogen receptor alpha (ER-alpha) signaling pathway (AID 743075)
[4] = molecular target: Estrogen receptor (Homo sapiens) (UniProt P03372); experiment: qHTS assay to identify small molecule agonists of the estrogen receptor alpha (ER-alpha) signaling pathway using the BG1 cell line (AID 743079; active = well fitted curve in the direction sought with a large enough effect in the repeat runs; an effect the other way counts as inactive or inconclusive; note: nearly all actives have a fitted effect of over 20% in size; note: potency is the fitted concentration of half-maximal effect); details: BG1Luc4E2 cells, ERE-luciferase agonist, 22 h; activation: at 70.3 µM (top of the series)
[5] = qHTS assay to identify small molecule antagonists of the estrogen receptor alpha (ER-alpha) signaling pathway using the BG1 cell line (AID 743080);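 note: BG1 cells stimulated with 17beta-estradiol alongside compound; nearly all actives have a fitted effect of over 25% in size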
Outline: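 Quantitative HTS on the Tox21 10K library: BG1 cells with endogenous ER-alpha and ERE-luciferase reporter, 17beta-estradiol stimulation, 21.5 h compound exposure, luminescence endpoint with parallel fluorescence cytotoxicity counter-read.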

[6] = qHTS assay to identify small molecule antagonists of the estrogen receptor alpha (ER-alpha) signaling pathway using the BG1 cell line - cell viability counter screen (AID 743081; active = well fitted curve in the direction sought with a large enough effect in the repeat runs; an effect the other way counts as inactive or inconclusive;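 note: compound given together with 17beta-estradiol as the ER stimulus; nearly all actives have a fitted effect of over 45% in size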; note: potency is the fitted concentration of half-maximal effect)
[7] = molecular target: Aromatase (Homo sapiens) (UniProt P11511); experiment: qHTS assay to identify aromatase inhibitors (AID 743083; active = well fitted curve in the direction sought with a large enough effect in the repeat runs; an effect the other way counts as inactive or inconclusive; note: nearly all actives have a fitted effect of over 55% in size)
Sequence of Aromatase (Homo sapiens) (P11511 whole entry, looked up): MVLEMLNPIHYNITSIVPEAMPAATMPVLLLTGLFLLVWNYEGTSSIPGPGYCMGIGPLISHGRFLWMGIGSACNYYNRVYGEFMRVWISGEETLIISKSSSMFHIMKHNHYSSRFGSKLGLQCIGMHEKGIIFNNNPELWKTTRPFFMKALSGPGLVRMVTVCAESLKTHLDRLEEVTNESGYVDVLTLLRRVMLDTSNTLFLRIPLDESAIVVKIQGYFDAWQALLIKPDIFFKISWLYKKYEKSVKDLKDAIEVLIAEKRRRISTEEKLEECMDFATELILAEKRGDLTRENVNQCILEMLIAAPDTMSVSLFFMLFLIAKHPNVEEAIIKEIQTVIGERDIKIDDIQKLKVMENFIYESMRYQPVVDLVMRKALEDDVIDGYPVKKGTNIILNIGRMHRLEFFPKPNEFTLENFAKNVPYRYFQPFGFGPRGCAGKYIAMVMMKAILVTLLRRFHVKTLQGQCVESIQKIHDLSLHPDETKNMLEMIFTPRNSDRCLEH

[8] = test system: thyroid hormone receptor (rat, GH3 cells); experiment: qHTS assay to identify small molecule agonists of the thyroid receptor (TR) signaling pathway (AID 743066)

Measured: Potency

CN1CC(O)c2cc(N=NC(N)=O)c(O)cc21 (stereo not given)
not listed: [8]
inactive: all other assays above

CC(=C\c1ccccc1)/C=C1/SC(=S)N(CC(=O)O)C1=O
active: [6] 29.8 µM
inactive: all other assays above

COc1ccc(CCNCC(O)COc2cccc(C)c2)cc1OC (stereo not given)
inactive: all assays above

O=C(Nc1ccc(/C=C/c2ccc(NC(=O)c3cc(S(=O)(=O)O)c4cccnc4c3O)cc2S(=O)(=O)O)c(S(=O)(=O)O)c1)c1cc(S(=O)(=O)O)c2cccnc2c1O
inactive: all assays above

CCCCCCCCCCCCCCCC(=O)O[C@@H]1CC(C)=C(/C=C/C(C)=C/C=C/C(C)=C/C=C/C=C(C)/C=C/C=C(C)/C=C/C2=C(C)C[C@@H](OC(=O)CCCCCCCCCCCCCCC)CC2(C)C)C(C)(C)C1
not listed: [1]
inactive: all other assays above

CN1CCc2c(c3ccccc3n2Cc2ccccc2)C1
inactive: [8] | [6] | [7]

Cc1ccc(C2(O)CCN(CCCC(=O)c3ccc(F)cc3)CC2)cc1
inactive: all assays above

Oc1cc(O)cc(O)c1
inactive: [8] | [2] | [6] | [7]

COc1cc(Br)c(C[N+]2(CCOCCC3CCC4CC3C4(C)C)CCOCC2)cc1OC (stereo not given)
not listed: [7] | [8]
inactive: all other assays above

CCCC(=O)Nc1c(I)cc(I)c(CC(CC)C(=O)O)c1I (stereo not given)
not listed: [6]
inactive: all other assays above

CC(CN1c2ccccc2Sc2cccnc21)N(C)C (stereo not given)
not listed: [3]
inactive: all other assays above

CN1CCC(OC(=O)C(Oc2ccc(Cl)cc2)Oc2ccc(Cl)cc2)CC1
inactive: all assays above

CC[C@@H]1/C=C(\C)C[C@H](C)C[C@H](OC)[C@H]2O[C@@](O)(C(=O)C(=O)N3CCCC[C@H]3C(=O)O[C@H](/C(C)=C/[C@@H]3CC[C@@H](Cl)[C@H](OC)C3)[C@H](C)[C@@H](O)CC1=O)[C@H](C)C[C@@H]2OC
inactive: [8] | [2] | [6] | [7]

CCCCC(=O)N(Cc1ccc(-c2ccccc2-c2nn[nH]n2)cc1)[C@@H](C(=O)O)C(C)C
not listed: [8]
inactive: all other assays above

Clc1ccc(COC(Cn2ccnc2)c2ccc(Cl)cc2Cl)c(Cl)c1 (stereo not given)
not listed: [7] | [8]
inactive: all other assays above

C=Cc1c(C)c2cc3nc(cc4[nH]c(cc5nc(cc1[nH]2)C(C)=C5CCC(=O)OC)c(CCC(=O)O)c4C)[C@@]1(C)C3=CC=C(C(=O)OC)[C@H]1C(=O)OC
not listed: [1] | [6]
inactive: all other assays above

CCC(=O)NCCC1CCc2ccc3c(c21)CCO3 (stereo not given)
active: [4] 4.22 µM
not listed: [1] | [5]
inactive: all other assays above
